A selection: hits, their analogues and other compounds. The true share with any hit is near 1.8%.
p53ts 32C kill: kills p53ts cells at the permissive temperature. H1299-p53A138V at 32C, ATP luminescence viability, 24 h. AID 924. Potency, µM (titrated, usually from 46.1 µM), hits mostly cytotoxic. 130,000 compounds, 0.93% hits; also: nearly all actives have a fitted effect of over 55% in size
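Cells: H1299 p53ts (A138V), 600/well, pre-incubated 16–30 h at 37C. Cpd up to 46 uM, 24 h, 32C. Readout: ATPlite luminescence, 20 min RT. Normalization: DMSO vs tamoxifen 100 uM. AC50 by Hill equation.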
p53ts 39C tox: p53ts cell cytotoxicity, nonpermissive temperature; Potency, µM (highest dose often 46.1 µM), actives largely listed as cytotoxic; AID 902; H1299-p53A138V viability at 39C, ATP luminescence, 24 h; 130,000 compounds, 1.5% hits; also: nearly all actives have a fitted effect of over 55% in size
Imprint erasure: inducers of genomic imprint erasure in mouse ES cells. mouse ES Peg3-LacZ reporter, beta-gal luminescence, 40 h. Potency, µM (doses to about 60.7 µM), most hits filed as activators. 110,000 compounds, 0.02% hits. AID 1948
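Imprint erasure is scored as LacZ activity from the silenced maternal Peg3 allele in feeder-free female ES cells cultured 40 h with LIF. Luminescence is normalized to in-plate negative controls and fitted to the Hill equation.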
Numbers stand for hits; [ ] = another dose, or the depositor's remark. Calls follow the shape of the dose curve; as a rule, active = well fitted curve in the direction sought with a large enough effect; inconclusive = small, poorly fitted or top-dose-only effect, or another doubt; inactive = no such curve, though single readings can be large; an effect the other way counts as inactive or inconclusive.

How did CC1CCN(S(=O)(=O)c2ccc3c(c2)N(CC(=O)NCc2ccccc2)C(=O)CO3)CC1 do in these assays?
p53ts 32C kill: inactive; p53ts 39C tox: inactive; Imprint erasure: inactive[10.9 µM]

Results for O=C(Nc1ccc(F)c(Cl)c1)N1CCC(CN2CCOCC2)CC1 ?
p53ts 32C kill: inactive

Results for COc1ccc(S(=O)(=O)Nc2cc(-c3cn4ccc(C)cc4n3)ccc2C)cc1OC ?
p53ts 32C kill: inactive; p53ts 39C tox: inactive; Imprint erasure: inactive[10.9 µM]

Results for CCOc1ccccc1C(=O)Nc1c(C(=O)Nc2ccc(F)cc2)oc2ccccc12 ?
p53ts 32C kill: inactive; p53ts 39C tox: inactive; Imprint erasure: inactive[10.9 µM]

How did CCN1CCN(c2ncnc3c2cnn3-c2ccc(C)cc2)CC1 do in these assays?
p53ts 32C kill: inactive; p53ts 39C tox: inconclusive; Imprint erasure: inactive[10.9 µM]

Results for COc1cccc(CNC(=O)C2CCN(S(=O)(=O)c3ccc4c(c3)CCCN4C(C)=O)CC2)c1 ?
p53ts 32C kill: inactive; p53ts 39C tox: inactive; Imprint erasure: inactive[10.9 µM]

What do the screens show for `CCOC(=O)c1ccc(NS(=O)(=O)c2ccc3[nH]c4c(c3c2)CCCCC4)cc1`?
p53ts 32C kill: inconclusive; p53ts 39C tox: 15.8µM; Imprint erasure: inactive[10.9 µM]

What do the screens show for `CCOc1ccc(C(=O)Nc2ccc3oc(-c4cccc5ccccc45)nc3c2)cc1`?
p53ts 32C kill: inactive; p53ts 39C tox: 10µM; Imprint erasure: inactive[10.9 µM]

How did O=C(NC1CCCCC1)c1ccc(CSc2nc3cccnc3n2Cc2ccccc2F)cc1 do in these assays?
p53ts 32C kill: inactive

Results for O=C(NCCc1ccccc1Cl)c1ccc2c(c1)nc1n2CCOC1 ?
p53ts 32C kill: 16µM; p53ts 39C tox: 4µM; Imprint erasure: inactive[10.9 µM]

What do the screens show for `COc1ccc(CNC(=O)c2ccc3c(c2)nc2n3CCCCC2)cc1`?
p53ts 32C kill: inactive; p53ts 39C tox: inconclusive; Imprint erasure: inactive[10.9 µM]

How did N=C(N)SCc1cc(Cl)cc(Cl)c1O do in these assays?
p53ts 32C kill: inactive[9.22 µM]; p53ts 39C tox: inactive[9.22 µM]; Imprint erasure: inactive[10.9 µM]

How did COC(=O)c1ccc(C(NC(=O)OCc2ccccc2)/C(F)=C/[C@@H](C)C(=O)NCc2nc3ccccc3s2)cc1 (stereo partly drawn) do in these assays?
p53ts 32C kill: inactive; p53ts 39C tox: inactive; Imprint erasure: inactive

What do the screens show for `CCCC[C@@H]1C[C@H]1[C@@H](NP(=O)(c1ccccc1)c1ccccc1)c1ccccc1OC`?
p53ts 32C kill: inconclusive; p53ts 39C tox: 25µM; Imprint erasure: inactive

What do the screens show for `Cc1cc(C2=NNC(=NC3CC3)SC2)c(C)n1-c1ccccc1`?
p53ts 39C tox: 10µM

How did COC(=O)c1ccccc1NC(=O)Nc1cccc(OCc2cc(=O)n3cccc(C)c3n2)c1 do in these assays?
p53ts 32C kill: inactive; p53ts 39C tox: inactive; Imprint erasure: inactive[10.9 µM]

Results for CCN(CC)c1nc(-c2ccc(C(C)(C)C)cc2)nc2ccccc12 ?
p53ts 32C kill: 13µM; p53ts 39C tox: 13µM; Imprint erasure: inactive[10.9 µM]

How did COc1ccc(S(=O)(=O)n2c(CCN3CCOCC3)nc3ccccc32)cc1 do in these assays?
p53ts 32C kill: inactive; p53ts 39C tox: inactive; Imprint erasure: inactive

Results for COc1ccccc1Nc1nn2c(=O)c3ccc(C(=O)NCc4cccs4)cc3nc2s1 ?
p53ts 32C kill: 3.2µM; p53ts 39C tox: 10µM; Imprint erasure: inactive[10.9 µM]

What do the screens show for `CCCSC1=NC2(CCN(C(=O)NC3CCCCC3)CC2)N=C1c1ccc(OC)cc1`?
p53ts 32C kill: inactive; p53ts 39C tox: inactive; Imprint erasure: inactive[10.9 µM]

Results for CCCc1nn2cc(-c3ccc(C)c(C)c3)nc2s1 ?
p53ts 32C kill: 7.94µM; p53ts 39C tox: 7.94µM; Imprint erasure: inactive[10.9 µM]

What do the screens show for `Cc1ccc(C)c(N2CCN(c3cnn(-c4nc5ccccc5s4)c(=O)c3Cl)CC2)c1`?
p53ts 39C tox: inactive

How did COc1cc(N[C@@H](C)CCCN)c2ncccc2c1 do in these assays?
p53ts 32C kill: inactive; p53ts 39C tox: inconclusive; Imprint erasure: inactive

How did CN1C(=O)CSc2ccc(NC(=O)N3CCc4ccccc43)cc21 do in these assays?
p53ts 32C kill: 10µM; p53ts 39C tox: inconclusive; Imprint erasure: inactive

How did O=C1c2ccccc2C(=O)C1c1ccnc2ccccc12 do in these assays?
p53ts 32C kill: inconclusive; p53ts 39C tox: 5.6µM

Results for Cc1ccc(CNC(=O)C(C)n2nc(C)c3sc4ccccc4c3c2=O)cc1 (stereo not drawn) ?
p53ts 32C kill: inconclusive; p53ts 39C tox: inconclusive; Imprint erasure: inactive[10.9 µM]

Results for COc1ccc(OCC2CN3C(CCC(C)C3c3ccc(Br)cc3)C(=O)O2)cc1 (stereo not drawn) ?
p53ts 32C kill: inactive[9.22 µM]; p53ts 39C tox: inactive[9.22 µM]

How did Cc1ccc(Cl)cc1N1CCN(C(=O)c2cnn(-c3ccc(Cl)cc3)c2C2CCNCC2)CC1 do in these assays?
p53ts 32C kill: inactive; p53ts 39C tox: inactive; Imprint erasure: inactive[10.9 µM]

What do the screens show for `CCc1ccc(C2=C(C)C(N3CCC(C(=O)Nc4ccc(F)cc4)CC3)=NS2(=O)=O)cc1`?
p53ts 32C kill: inconclusive; p53ts 39C tox: 10µM; Imprint erasure: inactive[10.9 µM]

What do the screens show for `COc1cccc(CNC(=O)C2CCN(c3nc4ccc(Cl)cc4[nH]3)CC2)c1`?
p53ts 32C kill: inactive; p53ts 39C tox: inactive; Imprint erasure: inactive[10.9 µM]

How did COc1ccc(Cl)cc1NC(=O)Cn1c(=O)n(CCCC(=O)NCCc2ccc(OC)c(OC)c2)c(=O)c2ccccc21 do in these assays?
p53ts 32C kill: inactive; p53ts 39C tox: inconclusive; Imprint erasure: inactive[10.9 µM]

What do the screens show for `N#Cc1ccc2c(c1)N(CCCN1CCC(O)CC1)c1ccccc1S2`?
p53ts 32C kill: inactive; p53ts 39C tox: inactive; Imprint erasure: inactive

How did COc1ccc(NC(=O)Cn2c(=O)cc(C)c3c(C)nn(C)c32)cc1 do in these assays?
p53ts 32C kill: inactive; p53ts 39C tox: inactive; Imprint erasure: inactive[10.9 µM]

How did COc1cc(OC)c(NC(=O)N2CCOc3ccc(C)cc32)cc1Cl do in these assays?
p53ts 32C kill: inactive; p53ts 39C tox: inactive; Imprint erasure: inactive[10.9 µM]

Results for Cc1cccc(NC(=O)C2CCCN(c3nc4ccccc4s3)C2)c1C (stereo not drawn) ?
p53ts 32C kill: inactive; p53ts 39C tox: inactive; Imprint erasure: inactive[10.9 µM]

How did COc1c(-c2coc3cc4c(cc3c2=O)CC(OC(C)=O)C(C)(C)O4)ccc2c1C=CC(C)(C)O2 (stereo not drawn) do in these assays?
p53ts 32C kill: inactive; p53ts 39C tox: inactive; Imprint erasure: inactive

Results for CN(C)c1ccc(Nc2nc(-c3cccnc3)cs2)cc1 ?
p53ts 32C kill: 3.2µM; p53ts 39C tox: 3.2µM; Imprint erasure: inactive

Results for CCC1=C2CC[C@H]3C(=O)NC(=O)[C@H]3[C@H]2[C@@]2(C)C(=NCC3CC3)OC(=O)N2C1=O ?
p53ts 32C kill: inactive; p53ts 39C tox: inactive; Imprint erasure: inactive

How did N#Cc1nc(/C=C/c2ccc(F)cc2)oc1N1CCCCCC1 do in these assays?
p53ts 32C kill: inactive; p53ts 39C tox: inconclusive; Imprint erasure: inactive[10.9 µM]

How did CCOc1cc(S(=O)(=O)n2c(C)nc3ccccc32)ccc1F do in these assays?
p53ts 32C kill: inactive; p53ts 39C tox: inactive; Imprint erasure: inactive

What do the screens show for `CCOc1ccc(NC(=O)c2cccnc2C(=O)O)cc1`?
p53ts 32C kill: inactive; p53ts 39C tox: inactive; Imprint erasure: inactive

What do the screens show for `O=C(CCS(=O)(=O)c1cc2c3c(c1)CCN3C(=O)CC2)Nc1cccc(Br)c1`?
p53ts 32C kill: inactive; p53ts 39C tox: inactive; Imprint erasure: inactive[10.9 µM]

Compound activity as filed in PubChem BioAssay.
